aSyn 5UTR act: Activators working through SNCA 5'UTR binding (MLPCN); alpha-synuclein 5'UTR reporter, activators screen; activity score, % (tested at 7.5 µM), hits read low; hit rate 7.1% among 300,000; AID 1814; in the data active = activity score below about -60%
* hit, by the source's call. Not all results are given here.

SMILES	aSyn 5UTR act
Nc1nc(Nc2ccccc2)nc(NCc2ccccc2)c1[N+](=O)[O-]	84.2
C=CCn1c(Sc2ccccc2)nc2c1c(=O)[nH]c(=O)n2C	59.6
CCOc1ccccc1NC(=O)c1ccc2ccccc2c1	-80.7*
COc1cccc(-n2ccnc2SCC(=O)Nc2nccs2)c1	-73.1*
C/C(=N/Nc1ccc([N+](=O)[O-])cc1)c1c[nH]c2ccccc12	-171.2*
Cc1ccc(CS(=O)(=O)c2ncc(Cl)c(C(=O)Nc3ccc(OC(F)F)cc3)n2)cc1	61.4
O=C(COc1ccc2ccccc2c1Br)Nc1ncn[nH]1	-67.9*
CCN(CC)CCCNC(=O)c1cc2c(=O)n(CC)c3ccccc3c2s1	-107.5*
O=C(O)c1ccc2cc(-c3ccccc3)[nH]c2c1	65.7
Cc1nc(C)c(-c2csc(Nc3ncccc3C)n2)s1	-240.5*
Nc1c(C(=O)NCC2CCCO2)c2nc3ccccc3nc2n1-c1ccccc1 (stereo not given)	61.4
O=C(Nc1ccc(/C=C/c2nc3ccccc3o2)cc1)c1ccc(F)cc1	-117.3*
Clc1cccc(N/N=C/c2ccc(N3CCOCC3)cc2)c1	-183.1*
N#Cc1cn(-c2ccccc2)nc1-c1ccccc1	-78.3*
CCCC(=O)NC(c1ccc(C(C)C)cc1)c1ccc2cccnc2c1O (stereo not given)	83.1
CCN(CC)c1ccc(/C=C2/SC(=O)N(C(C)C)C2=O)o1	-174.8*
CCCC(=O)Nc1ccc(C#Cc2ccccc2)cc1	-67.5*
Cc1ccc(Nc2cc(-n3cccn3)ncn2)c(C)c1	-170.1*
Cc1cccc(-c2nnc(NC(=O)c3ccco3)s2)c1	-124.5*
Cc1ccc(Sc2ncccc2COC(=O)NC(C)C)cc1	-89.1*
O=C(OCc1nnc(-c2ccccc2)o1)c1ccc2c(c1)OCCO2	-62.1*
COc1ccc(/C=C/c2nc3ccccc3c(=O)o2)cc1	101.5
COc1cc(OC)cc(C(=O)O/N=C(\N)c2ccccn2)c1	-129.6*
C=CCc1c(C)nc(SC)nc1Nc1ccc(C(C)=O)cc1	-75.9*
CNc1nc(-c2ccccc2)[n+](-c2ccc(C)cc2)s1	-115.6*
SMILES	aSyn 5UTR act
CCOc1ccc(/C=N/N2C(C)CCCC2C)cc1 (stereo not given)	-77.4*
c1ccc(-c2nnc(N3CCOCC3)nc2-c2ccccc2)cc1	-72.8*
O=C(O)c1ccc(N/N=C/c2ccc(-c3ccccc3Cl)o2)cc1	-64.5*
CCOC(=O)C1(Cc2cccc(OC)c2)CCCN(C(=O)CNC(C)=O)C1 (stereo not given)	-114.9*
c1ccc(Cn2nnc(-c3ccccc3)n2)cc1	-61.7*
Cc1ccc(-c2nnc(SCc3ccccc3F)o2)cc1	-80.6*
O=C(NC1CCCCCC1)C(=O)NC1CCCC1	-66.5*
COc1cccc(NC(=O)c2cccc(OC)c2OC)c1	-168.0*
CCOc1ccc(C(=O)Nc2nnn(CC)n2)cc1	-86.0*
O=C(Nc1ccc(-c2nc3c(ccc4ccccc43)o2)cc1)c1ccco1	-164.8*
Cc1nc2ccc(NC(=O)COc3ccccc3F)cc2s1	-132.9*
O=C(N/N=C/c1ccc2c(c1)OCO2)c1cccc2ccccc12	-109.2*
O=C(CSc1nc2ccccc2[nH]1)Nc1nc(-c2cccc(Br)c2)cs1	-85.3*
CCCc1ccc(OCc2ccc(C(=O)N/N=C/c3cccnc3)o2)cc1	-143.1*
COc1ccccc1NC1=C(Cl)C(=O)N(C2CCCCC2)C1=O	-91.4*
Cc1ccc(CNC(=O)NCc2ccccc2)cc1	-63.1*
O=C(NC1CCCCC1)c1cc2ccccc2cc1O	-81.2*
O=C(O)CCCN1C(=O)/C(=C\c2ccco2)SC1=S	-141.5*
NC(=O)C1CCN(C(=O)c2ccc3nc(N4CCCCC4)sc3c2)CC1	-102.5*
CCOc1cccc(C(=O)Nc2nccs2)c1	-172.7*
N#Cc1ccccc1CSc1nnc(-c2ccncc2)o1	-113.8*
CC1CC1c1ccc(/C=C(\C#N)C(=O)Nc2ccccc2Cl)o1 (stereo not given)	-191.9*
CC(=O)Nc1ccc(NC(=O)Nc2cccc(Cl)c2)cc1	-79.2*
CCN1CCN(Cc2ccc(NC(=O)Nc3ccccc3OC)cc2)CC1	-140.9*
c1ccc(SCc2nc(-c3ccccn3)no2)cc1	-145.9*
SMILES	aSyn 5UTR act
C=CCn1c(SCc2csc(-c3ccc(Cl)cc3)n2)nnc1-c1ccccc1OC	-64.1*
COc1ccc(CC(=O)Nc2ccc(-c3ccc4nnc(C)n4n3)cc2)cc1OC	-75.2*
COc1cccc(-c2cn3nc(C)c(C)nc3n2)c1	-69.9*
CC1(C)CC(=O)C2=C(C1)Nc1ccccc1N=C2	-162.9*
c1ccc(CCCc2nc(-c3ccccn3)no2)cc1	-70.0*
Cc1cnc(Nc2nc3ccccc3o2)nc1C(=O)Nc1cccc(C(F)(F)F)c1	-66.5*
Cc1ccc(NC(=O)C2OCCc3ccccc32)cc1 (stereo not given)	-132.8*
O=c1c2ccc([N+](=O)[O-])cc2ncn1CCOc1ccccc1	-69.2*
CC(C)(C)c1ccc(Oc2ccc(N)cn2)cc1	87.0
Cc1ccc(C(=O)NCCCc2ccccc2)s1	-136.8*
CCc1ccc2[nH]c3nc(C)cc(C)c3c(=O)c2c1	-231.8*
Cc1csc(N/N=C/c2ccccc2F)n1	-200.5*
COc1cccc(NC(=O)Nc2nc(SC(C)(C)C)ns2)c1	-130.1*
O=C1c2ccccc2C(=O)C12OC2c1ccc(Cl)cc1 (stereo not given)	-72.2*
Cc1cc(/C=C2\NC(=S)N(C)C2=O)ccc1N1CCCC1	-205.7*
O=C(NCCCC1CCCC1)C1CCC(=O)N(Cc2cccc(F)c2)C1 (stereo not given)	-161.5*
CN(C)c1ccc(NC(=O)c2ccc([N+](=O)[O-])cc2Cl)cc1	-76.1*
Cc1cc(C(=O)NC2CCCc3c2cnn3-c2cccc(C)c2C)no1 (stereo not given)	-117.7*
OCCN1CCN(CC(O)COc2ccc(C34CC5CC(CC(C5)C3)C4)cc2)CC1 (stereo not given)	84.9
COC(=O)c1c(-c2cccs2)csc1NC(=O)c1cccnc1	-86.6*
CN(C)c1ccc(NC(=O)c2ccc3nsnc3c2)cc1	-165.8*
CCOc1ccc(-c2nnc(SCC(=O)N3CCCC3)o2)cc1	-101.3*
CCN(CC)C(=O)c1sc2nc(-c3ccc(OC)cc3)cn2c1C	-150.5*
COc1ccc(-c2c(C#N)c(N)nc(Sc3ccc(Cl)cc3)c2C#N)cc1	57.5
CC(C)(C)c1ccc(C(=O)Nc2ccc(CN3CCS(=O)(=O)CC3)cc2)cc1	-68.2*
SMILES	aSyn 5UTR act
Cc1cc(C)n(-c2nc(NCCN(C)C)c3c4c(sc3n2)CCCC4)n1	115.9
Cc1c(Cl)c(C(=O)NNC(=S)Nc2ccc(F)cc2)nn1C	-70.3*
COc1ccc2cc[nH]c2c1	70.8
Nc1cc2nn(-c3ccccc3)nc2cc1Cl	-157.1*
Clc1cccc(Oc2cnc3ccccc3n2)c1	-65.6*
O=C1CCCN1CCC(=O)N1CCCC(CO)(Cc2ccccc2)C1 (stereo not given)	-97.6*
Cc1ccc(N=C2NC(=O)/C(=C/c3cccn3C)S2)cc1C	-127.3*
Cc1cc(C(=O)CSc2ccc(F)cc2)cc(C)c1O	-108.8*
COc1cccc(-c2noc(-c3ccoc3C)n2)c1	-212.5*
CCCc1ccc2oc(C(=O)NCCc3cnn(C)c3)c(C)c2c1	-181.9*
O=c1oc2cc(O)ccc2cc1-c1ccccc1	-146.6*
